# Laboratory results from ChEMBL document CHEMBL3988442, “University of Dundee, Small-Polar-MMV Screening Library” (2021).
# Assays:
# [1] = target: T1, Aspartate--tRNA(Asp/Asn) ligase (Mycobacterium tuberculosis (strain ATCC 25618 / H37Rv)) (UniProt P9WFW3); experiment: Assay for Asp RNA synthetase-1 from Mycobacterium tuberculosis; assay type: functional; parameters: scale not given: direction of the effect not stated beside the values; details: 30 µM; note: in the data most compounds retested in dose-response had high values
# T1 sequence (whole entry): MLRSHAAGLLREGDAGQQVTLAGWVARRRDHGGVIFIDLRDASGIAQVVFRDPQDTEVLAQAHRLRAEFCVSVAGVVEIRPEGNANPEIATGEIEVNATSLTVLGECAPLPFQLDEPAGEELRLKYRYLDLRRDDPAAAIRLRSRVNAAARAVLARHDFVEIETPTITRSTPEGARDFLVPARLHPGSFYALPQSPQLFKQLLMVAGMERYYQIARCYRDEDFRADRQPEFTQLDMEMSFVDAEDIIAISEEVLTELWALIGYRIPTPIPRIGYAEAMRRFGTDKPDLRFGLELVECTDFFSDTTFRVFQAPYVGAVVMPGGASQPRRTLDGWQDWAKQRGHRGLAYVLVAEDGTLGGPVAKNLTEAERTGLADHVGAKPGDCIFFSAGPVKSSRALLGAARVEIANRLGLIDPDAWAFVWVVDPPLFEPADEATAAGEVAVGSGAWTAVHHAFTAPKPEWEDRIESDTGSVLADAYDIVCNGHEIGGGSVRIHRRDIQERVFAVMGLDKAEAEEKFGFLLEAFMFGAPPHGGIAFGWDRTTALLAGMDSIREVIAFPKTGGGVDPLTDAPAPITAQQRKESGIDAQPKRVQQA
# [2] = target: Shiga toxin 2 (Escherichia coli O157:H7) (UniProt P09385+P09386); experiment: E. coli 0.157:H7 Shiga Toxin SOP - stx2 screening assay; assay type: functional; parameters: scale not given: direction of the effect not stated beside the values; details: 30 µM
Structure (SMILES),Percent Effect [1] [%],Percent Effect [2] [%]
Cc1nn(C)c(C)c1NC(=O)CN1CCCC1c1noc(C2CC2)n1 (centres undefined),5.58,-27.4
COCCO[C@@H]1CCN(C(=O)c2ccc(C)o2)[C@@H]1Cc1cnn(C)c1,2.6,2.85
COCC(=O)N1CC[C@@H]2O[C@H](COCc3ccncc3)CC[C@@H]21,4.14,-2.38
Cc1nc(C)n(CC2CN(c3ccc(C#N)cn3)CCO2)n1 (centres undefined),2.39,19.5
COCC1CC2(CCN(Cc3cnn(C)c3)CC2)CN1C(C)C (centres undefined),10.7,-9.26
O=C(CCc1nc2cccnc2[nH]1)Nc1cccnc1,-1.77,-77.4
Cc1ccc(CNC(=O)CN2CCN(CC(O)C3CC3)CC2)cc1 (centres undefined),1.21,-15.5
Cc1ccc(C(C)N(C)Cc2nc3c(cnn3C)c(=O)[nH]2)cc1 (centres undefined),1.46,12.8
Cc1nnc(N2CC[C@H]3C[C@@H](C(=O)NC4CCCC4)O[C@H]3C2)s1,0.29,-4.68
Cc1nc(CN2CCN(Cc3ccoc3)Cc3cccnc32)cs1,4.04,-1.98
CCc1nnc2n1CCN(Cc1csc(-c3ccc(C)o3)n1)C2,0.544,-33.1
Cn1ccc(C(=O)NCc2cccc(NC(=O)C3CCC3)c2)cc1=O,-0.879,-48
Cc1cc(N(C)C)nc(C2(C)CCCN2C(=O)c2cnccn2)n1 (centres undefined),1.19,-0.274
CC(Cn1ccnc1)NC(=O)C1(c2ccc(F)cc2)CC1 (centres undefined),-1.46,2.06
NC(=O)CN1CCC(NC(=O)c2ccn(-c3cccc(F)c3)n2)CC1,2.51,-20
CN1CC2(COCCN(C(=O)c3ccco3)C2)OCC1=O (centres undefined),8.76,9.96
COc1cccc2cc(CNC(=O)N3CCCC(O)C3)oc12 (centres undefined),-4.17,-15.3
CC(C)c1csc(C2CCCN(C(=O)Cn3ccccc3=O)C2)n1 (centres undefined),-3.63,-29.5
Cc1nccnc1N1CC[C@@H](NC(=O)c2cnccn2)[C@H](O)C1,3.96,-24.4
COC(=O)c1cccc(OCCn2nc(-c3cccs3)oc2=O)c1,3.9,25
CCSc1cc(C(=O)NCCC(=O)Nc2ccccn2)ccn1,-1.96,-56.5
Cc1cc2nc(SCC(=O)N3CCCC3)n(C(C)C)c(=O)c2[nH]1,0.509,-18
Cc1cnc2n(c1=O)C(CC(=O)NCc1cc(-c3cccs3)on1)CS2 (centres undefined),1.62,-30.9
Cc1ccc(NC2CCN(C(=O)Cn3nc(C)cc3C)CC2)nn1,-3.3,28.3
CCc1nc(CC(=O)N2CCn3c(nnc3C(C)C)C2)cs1,-0.367,-14.7
CCc1nccn1C1CCCN(C(=O)Cc2n[nH]c3ccccc23)C1 (centres undefined),0.83,13.1

Structure (SMILES),Percent Effect [1] [%],Percent Effect [2] [%]
COc1ccc(NC(C)C(=O)N2CCN(c3ncccn3)CC2)cn1 (centres undefined),-4.63,5.46
CC(C)c1nc(C(=O)N2CCCC(n3cncn3)C2)c[nH]1 (centres undefined),-5.02,-8.87
CC(=O)c1ccc(N2CCC(CO)(CCOc3ccccc3)CC2)nc1,0.327,-31.2
COc1ccc(OC)c(NC(=O)c2nc3ccccc3n(C)c2=O)c1,1.01,-23.2
CC(=O)Nc1nc(C(=O)N2CCCC2Cn2cc(C)cn2)cs1 (centres undefined),-1.84,20.3
COc1cccc(COCC(=O)N2CCC(CC(N)=O)CC2)c1,-3.72,32.3
c1coc(CN2Cc3nccn3CC(Cn3cncn3)C2)c1 (centres undefined),-0.866,-9.64
Cn1nnc2c1C(COCc1ccccn1)CN(C(=O)c1cccs1)C2 (centres undefined),0.388,13.7
COc1ccc(CN2CCC3(CC2)CCN(CC2CC2)C3=O)cc1,-4.6,-2.04
CC1CCN(S(=O)(=O)NCCCn2cncn2)CC1,-2.66,-6.63
O=C(C1=CCCC1)N1CCO[C@H]2[C@@H](Oc3ccccn3)CC[C@@H]21,0.28,-1.55
CN(C)CC1CN(Cc2coc(-c3ccccc3Cl)n2)CCO1 (centres undefined),-5.66,-26.4
CC(C)c1noc(CN(Cc2ccccc2F)C2CC2)n1,12.6,-59.6
O=C(c1cccn2ccnc12)N1CCCN(c2cccnn2)CC1,2.1,22.9
CN(Cc1ccsc1)C(=O)CN1CCCC1Cn1cccn1 (centres undefined),2.25,-9.42
COc1cc(CNC2CCCc3c2cnn3C)cc(OC)c1 (centres undefined),-0.657,18.7
O=C(NCC1CC1)Nc1cnc2cc(Cl)ccc2c1O,-0.223,-0.695
CC(C)c1ncncc1C(=O)N1CCCN(Cc2cccs2)CC1,-3.79,6.52
O=C(COc1cccc2c1CCC2=O)NCCOc1ccccc1,12.7,-35
CC(C)c1nc(C2CCCN2CC(=O)Nc2nncs2)no1 (centres undefined),-6.57,9.9
COC(=O)c1ccc(C(=O)NS(=O)(=O)c2cncc(Br)c2)cc1,-0.323,8.86
Cc1cccc(-c2noc(CN3CC(n4cc(C)cn4)C3)n2)c1,-0.577,-2.34
COc1cccc(COCC(=O)N2CCCC(n3ccnc3C)C2)c1 (centres undefined),-4.19,-2.47
Cc1cccc(CN(Cc2ccc(C)o2)C2CC(C)(C)NC(C)(C)C2)n1,-1.8,3.65
O=C(NCc1ccc(F)cc1)N1CCC(C2OCCO2)CC1,3.59,1.94
CCS(=O)(=O)CC(=O)NC(c1ccccc1)C1CCCCC1 (centres undefined),3.23,7.43

Structure (SMILES),Percent Effect [1] [%],Percent Effect [2] [%]
COC(=O)c1cccc(C(=O)N2CCN(c3ccccc3F)CC2)n1,-0.801,-16.2
Cn1cnc2c1CCN(CCCc1ccccc1)C2,1.13,1.04
COc1ccc(OCC(=O)NS(=O)(=O)c2cc(F)ccc2F)cc1,-1.01,-20.6
Cc1cc(CNC(=O)N2CCN(c3ccccc3)CC2)no1,1.31,-2.24
Cc1cccc2cc(CNCCCN3CCOCC3)c(=O)[nH]c12,0.253,-27.9
COc1ccnc(N2CCN(C(=O)Cc3ccc(C)s3)CC2)n1,2.36,5.8
Cc1nc(C2CCCN(C(=O)CO)C2)cc(N2CCOCC2)n1 (centres undefined),-4.78,17.9
CC(C)n1ncc2c1NC(=O)CSC2C(C)(C)C (centres undefined),-2.73,-13.8
COc1cc(C)c(C(C)NC(=O)Nc2nnc(C)s2)cc1OC (centres undefined),-7.26,9.98
Cc1cnn(CCNCc2ccc(F)cc2Cl)c1,0.495,-22.9
O=C(CCc1cscn1)NS(=O)(=O)c1ccc2ccccc2c1,-3.43,11.4
COCCOc1ccc(NC(=O)C2CC(=O)N(C)C2)cn1 (centres undefined),3.77,-88.5
N#Cc1ccc(F)c(CN2CCCC2Cn2cccn2)c1 (centres undefined),0.262,1.36
Fc1ccc(CN2CCCN(Cc3cscn3)CC2)cc1,1.87,2.42
Cc1cnn(C2CCCN(C(=O)CCCNc3ncccn3)C2)c1 (centres undefined),1.18,20.6
CCc1ccc(CNC(=O)N2CCN(Cc3cc(C)no3)CC2)s1,12,27
COCc1nc(C(=O)NS(=O)(=O)c2ccc(C)cc2C)cs1,0.811,-0.5
O=C(Nc1cccc(Cl)c1)c1nn(C2CCS(=O)(=O)C2)c2c1CCCC2 (centres undefined),6.98,5.07
CCCNC(=O)c1sccc1N(C)S(=O)(=O)c1ccc(Cl)cc1,12.9,-24.4
COCCCNC(=O)CN(C)C(=O)c1cc(C)ccc1O,0.583,14.3
NC(=O)COc1cccc(C(=O)N2CCCC(n3cccn3)C2)c1 (centres undefined),-6,-18.8
O=C(c1cscn1)N1CC[C@]2(C[C@@H](OCCN3CCCC3)CO2)C1,-3.81,-17.4
Cc1nccc(CN2CCC(c3nnsc3S(C)(=O)=O)CC2)n1,-0.313,5.72
O=C(NCC1CC1)[C@H]1C[C@H]2OCC[C@H]2N(CCc2ccccc2)C1,3.44,2.56
Cc1nn(C)c2cnn(C(C)C(=O)NCc3cccnc3)c12 (centres undefined),-7.38,-21.6
CCN1CC2(CCNCC2)COc2ccccc2S1(=O)=O,-1.28,-27.7

Structure (SMILES),Percent Effect [1] [%],Percent Effect [2] [%]
CC(CC#N)NC(=O)c1cc(Br)c2c(c1)OCCO2 (centres undefined),-8.16,-5.44
COc1ncccc1NC(=O)NCC(O)c1ccc(F)cc1F (centres undefined),4.06,-0.623
O=S(=O)(Cc1ccccc1)NCc1ccco1,-3.04,4.92
COc1c(C2CCCN2Cc2cc(C)no2)c(C)nn1C (centres undefined),3.61,18.1
CC(C)n1ccnc1CN1CCCN(C(=O)c2cccnc2O)CC1,-2.15,-43.9
Cc1cccc(-c2nc(CN3CCCCC3Cn3cncn3)no2)c1 (centres undefined),-2.9,15.3
CNC(=O)C1CCC(NC(=O)N(C)Cc2c(C)noc2C)CC1 (centres undefined),-3.01,14.3
Cn1cnc2c1C(COCC1CCOCC1)CN(C(=O)c1ccoc1)C2 (centres undefined),2.22,-11.7
O=C(c1ccco1)N1CCOCC2(CCN(C3CCOCC3)C2)C1 (centres undefined),8.62,-31.1
CS(=O)(=O)NCC1CCCN(C(=O)Nc2cccnc2N2CCCC2)C1 (centres undefined),6.08,-16.6
Cn1cccc1-c1cc(C(=O)N2CCCC2c2cccnc2)[nH]n1 (centres undefined),2.57,4.82
CC(C)c1ncc(CN2CCCC(CO)C2)cn1 (centres undefined),0.491,5.71
Cc1noc(C)c1CN1CCN(C(=O)Cn2cncn2)CC1,3.12,7.4
CC(C)NC(=O)c1nnn(-c2cccc(C(F)(F)F)c2)c1C1CC1,-2.65,8.87
Cc1ccc(C)c(OC2CCN(C(=O)c3ccc(O)nc3)CC2)c1,-0.922,26.4
Cn1cccc1C(=O)N[C@@H]1CN(CC2CC2)[C@@H]2COC[C@@H]21,1.28,-3.7
CN(Cc1ccco1)C(=O)C1CSCN1C(=O)c1cccnc1 (centres undefined),2.02,13.1
O=C(c1ccn(-c2cccc(Cl)c2)n1)N1CCN(C2CC2)CC1,-1.64,20.3
CC(CNC(=O)c1cccnc1Oc1cccnc1)N(C)C (centres undefined),-3.18,-12.1
CC(C)NC(=O)Nc1ccc(CS(=O)(=O)C(C)(C)C)cc1,0.689,0.4
CC(NC(=O)NCc1ccc(Cl)cc1)c1ccccn1 (centres undefined),0.364,-27.4
Cc1nccn1-c1cccc(C2CCCN2S(=O)(=O)c2cn(C)cn2)n1 (centres undefined),12.1,45.9
O=C(CN1CCCC(Cn2cncn2)C1)NCCOc1ccccc1 (centres undefined),-2.48,-0.612
Cc1nc(C2CCCN(C(=O)c3ccc(OCC4CC4)cc3)C2)no1 (centres undefined),-8.26,-5.46
